The list is not random: actives were taken first. Their share in the collection is about 3.4%.
KAT2A inh = blocks human GCN5L2 histone acetyltransferase; Q92830; GCN5L2 HAT assay, ThioGlo1 CoA-SH fluorescence; Potency, µM (highest dose often 58.9 µM), without a hit: at the highest dose activity change, negative = inhibition, usual class: inhibitors; actives 0.21% (n = 390,000); AID 504327; note: % is set by controls: 0 for no effect and ±100 for the full control effect
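Titration-based screen in which CoA formation is detected via maleimide probe ThioGlo1 (50uM) turning fluorescent on thiol reaction; substrates H3(1-25) 75uM and acetyl-CoA 70uM, GCN5L2 20nM, 20 min incubation at room temperature.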
Mito fusion act = inhibitors of mitochondrial division or activators of mitochondrial fusion. S. cerevisiae fusion-defective mutant growth rescue, CellTiterGlo 48 h. Potency, µM (titrated, usually from 46.1 µM), inactives show at the highest dose growth rescue (activation), actives largely listed as activators. actives 0.23% (n = 320,000). AID 485298; note: % of control where 0% means no effect; nearly all actives have a fitted effect of over 45% in size
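S. cerevisiae fusion-defective temperature-sensitive mutants (e.g. fzo1-1, mgm1-5) grown 48 h at 37C in YPEG (ethanol/glycerol non-fermentable) medium with 23 nl compound per well; growth rescue read as CellTiterGlo luminescence.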
GLS inhibitor = blocks human kidney-isoform glutaminase activity | O94925 | GLS enzymatic activity, qHTS titration | Potency, µM (doses to about 45.5 µM), for inactives: top-dose activity change, negative = inhibition, most hits filed as inhibitors | actives 0.21% (n = 410,000); note: % is set by controls: 0 for no effect and ±100 for the full control effect
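Human kidney-isoform GLS in 45 mM KH2PO4 pH 8.2, 0.02% Tween-20, with compound, started with 1mM L-Glutamine (added stock). Glutamate oxidase/HRP/Amplex red coupled fluorescence read at start and after 30 min at RT.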
PLK1 PBD block = inhibitors of human PLK1 polo-box domain binding. P53350. Plk1 PBD binding of FITC phosphopeptide, fluorescence polarization. Potency, µM, without a hit: max response, negative = inhibition, usual class: inhibitors. actives 2.8% (n = 360,000); note: series mostly up to about 57 µM; % is set by controls: 0 for no effect and ±100 for the full control effect; nearly all actives have a fitted effect of over 65% in size
Target sequence (P53350 whole entry, looked up, the tested form may be a part): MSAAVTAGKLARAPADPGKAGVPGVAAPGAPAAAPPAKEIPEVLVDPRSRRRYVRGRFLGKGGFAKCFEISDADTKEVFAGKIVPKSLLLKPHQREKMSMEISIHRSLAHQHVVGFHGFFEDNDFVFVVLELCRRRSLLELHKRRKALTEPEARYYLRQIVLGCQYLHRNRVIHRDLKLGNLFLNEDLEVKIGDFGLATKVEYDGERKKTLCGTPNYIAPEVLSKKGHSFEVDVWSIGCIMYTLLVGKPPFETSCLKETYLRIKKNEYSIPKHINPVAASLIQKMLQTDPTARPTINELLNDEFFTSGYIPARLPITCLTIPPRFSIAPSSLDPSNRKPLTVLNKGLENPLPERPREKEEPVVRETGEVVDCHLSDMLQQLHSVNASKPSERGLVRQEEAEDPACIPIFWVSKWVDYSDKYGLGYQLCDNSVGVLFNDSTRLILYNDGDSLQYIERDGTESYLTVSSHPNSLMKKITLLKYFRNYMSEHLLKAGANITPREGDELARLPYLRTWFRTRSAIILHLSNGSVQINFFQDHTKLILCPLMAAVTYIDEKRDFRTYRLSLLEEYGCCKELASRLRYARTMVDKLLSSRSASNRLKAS
VDR inhibitor = inhibitors of human vitamin D receptor; VDR-SRC2-3 peptide fluorescence polarization, 2 h; AID 504847; actives 0.93% (n = 400,000); P11473; Potency, µM, for inactives: max response, negative = inhibition, hits mostly inhibitors; note: % is set by controls: 0 for no effect and ±100 for the full control effect
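VDR–SRC2-3 interaction, FP format. Cmpds 23 nl via pintool, brief spin, 2 h ambient incubation.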
PKM2 act = activators of human pyruvate kinase M2; P14618; Potency, µM (titrated, usually from 57.5 µM), without a hit: at the highest dose activation, most hits filed as activators; purified PKM2, Kinase-Glo ATP luminescence, activation; response scale: 0% is enzyme alone, no compound; actives 0.34% (n = 260,000); AID 1631; note: % is set by controls: 0 for no effect and ±100 for the full control effect; nearly all actives have a fitted effect of over 55% in size
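Purified hPK-M2 (>95%) run at intermediate activity with 0.1 mM ADP and 0.5 mM PEP in 50 mM imidazole pH 7.2, KCl, MgCl2; 1 h room temperature. ATP formed read by Kinase-Glo luminescence; normalized to uninhibited and no-enzyme controls.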
TbPYK inh = confirmation of Trypanosoma brucei pyruvate kinase inhibitors; shares compounds with PLK1 PBD block; recombinant TbPYK, Kinase-Glo ATP luminescence; Potency, µM (doses to about 76.9 µM), for the others: at the top dose activity change, negative = inhibition, actives largely listed as inhibitors; actives 67% (n = 890); note: % is set by controls: 0 for no effect and ±100 for the full control effect; nearly all actives have a fitted effect of over 70% in size
TbPYK ADP-Glo = TbPYK inhibition, orthogonal confirmation; AID 720584; shares compounds with PLK1 PBD block; actives 62% (n = 890); recombinant TbPYK, ADP-Glo luminescence, 60 min; Potency, µM (top dose mostly 76.9 µM), inactives show at the top dose activity change, negative = inhibition, actives largely listed as inhibitors; note: % is set by controls: 0 for no effect and ±100 for the full control effect; nearly all actives have a fitted effect of over 75% in size
* = called active by the depositor; ? = inconclusive; / = no result given. Calls come from the whole dose curve; as a rule, active = well fitted curve in the direction sought with a large enough effect; inconclusive = small, poorly fitted or top-dose-only effect, or another doubt; inactive = no such curve, though single readings can be large; an effect the other way counts as inactive or inconclusive. Potency is the fitted concentration of half-maximal effect.

SMILES | KAT2A inh | Mito fusion act | GLS inhibitor | PLK1 PBD block | VDR inhibitor | PKM2 act | TbPYK inh | TbPYK ADP-Glo
Cc1ccc(Oc2nc3c(c(=O)n(Cc4ccccc4Cl)c(=O)n3C)n2C)cc1C | -6% | / | -11% | / | 6% | / | / | /
Cc1ccc(/C=C/C(=O)NCc2ccc3c(c2)OCO3)o1 | -8% | 0% | ? | ? | -16% | 20% | 11µM* | 14µM*
Cc1ccc(S(=O)(=O)NCCc2nnc3ccc(SCc4ccccc4C)nn23)cc1 | -23% | / | ? | / | 9% | / | / | /
CCC(=O)/C=C1/Sc2ccccc2N1CC | -11% | 17% | 23% | 27µM* | ? | 5% | ? | 18µM*
CCCCOc1ccc(/C=C/C(=O)OCC(=O)NC(=O)NCC(C)C)cc1OCC | 5% | 2% | 1% | -11% | -7% | -12% | 4% | -2%
Cc1ccc2oc(C(=O)N(C)CCC(O)c3ccccc3)c(C)c2c1 (stereo not given) | 0% | 6% | 1% | -8% | 0% | -3% | / | /
Oc1c(CN2CCOCC2)cc(CN2CCOCC2)c(O)c1CN1CCOCC1 | / | / | 27% | 1.7µM* | 10µM* | / | 1.4µM* | ?
Oc1ccc(/C=N/Nc2nccnc2Cl)c(O)c1 | 2% | 0% | 18% | 1% | -15% | -47% | ? | 3%
O=P(c1ccccc1)(c1ccccc1)c1ccccc1C(Br)Br | / | / | 8% | -11% | / | / | 22µM* | 32µM*
CC(=O)/C(=N\Nc1ccc(C)cc1)Sc1nncn1C | 2% | 1% | 0% | -4% | -2% | -18% | 4.5µM* | 13µM*
COc1cc(C2CC(=O)N3CN(Cc4ccco4)CSC3=C2C#N)ccc1OCc1ccccc1 (stereo not given) | ? | 5% | -17% | ? | ? | 3% | ? | 1µM*
CC1=C/C(=C(/c2cc(C)c(O)c(Br)c2)c2ccccc2S(=O)(=O)O)C=C(Br)C1=O | -22% | -11% | 24% | ? | 102% | / | 22µM* | 10%
O=c1c2c(nc3cc(-c4ccc(F)cc4)[nH]n13)CCCC2 | -2% | 12% | 11% | -9% | 3% | 2% | / | /
CN(C)c1ccc(CNC(=O)c2sc3ncccc3c2-n2cccc2)cc1 | -7% | / | 7% | / | 3% | / | / | /
O=C(NCCC1=CCCCC1)c1ccc(-n2cncn2)c([N+](=O)[O-])c1 | -3% | 10% | -3% | -2% | -1% | / | / | /
CCC(CC)C(=O)Nc1cccc(C(=O)NCc2ccco2)c1 | -24% | 0% | -15% | -6% | -4% | ? | -8% | -15%
COc1cc(C2Nc3cc(Cl)c(S(N)(=O)=O)cc3S(=O)(=O)N2)cc(OC)c1OC (stereo not given) | 0% | 6% | 28% | -4% | -7% | 0% | / | /
Cc1ccc(NC2=C(NC(=O)c3ccccc3)C(=O)c3ccccc3C2=O)cc1Cl | -8% | ? | 15% | 27µM* | -15% | 29% | ? | ?
c1ccc(Cc2nn3c(C4COc5ccccc5O4)nnc3s2)cc1 (stereo not given) | ? | 20% | ? | 21µM* | -44% | 8% | ? | ?
CCc1ccc(CNC(=O)c2cccc(-n3cnc4cccnc43)c2C)cc1 | 3% | / | 0% | / | 5% | / | / | /
Cn1c(=O)c2[nH]c(-c3ccccc3)nc2n(C)c1=O | -6% | ? | / | / | 4% | 0% | / | /
CCCNC(=O)C1CCC(CNS(=O)(=O)c2ccc3c(c2)CC(C)N3C(C)=O)CC1 (stereo not given) | -14% | 0% | 6% | -2% | -3% | / | / | /
N#Cc1ccsc1NC(=O)C1CCN(C(=O)c2ccc(Cl)cc2)CC1 | 3% | 1% | -1% | -18% | 0% | / | / | /
CCn1c(SCc2nc3ccccc3c(=O)[nH]2)nc2ccccc21 | -11% | -2% | -5% | -12% | 2% | 8% | / | /
CSC1=NS(=O)(=O)c2c(C)nn(C)c2S1 | 28µM* | 8% | -27% | 21µM* | 25µM* | -51% | 4µM* | 3.5µM*
SMILES | KAT2A inh | Mito fusion act | GLS inhibitor | PLK1 PBD block | VDR inhibitor | PKM2 act | TbPYK inh | TbPYK ADP-Glo
CC(=O)NS(=O)(=O)c1ccc(NC(=O)/C=C/c2ccc(C)o2)cc1 | -5% | 1% | -5% | 21µM* | -17% | -1% | 5µM* | 7.9µM*
c1ccc(OCc2nn3c(-c4ccncc4)nnc3s2)cc1 | -3% | 7% | -5% | 0% | -12% | -7% | / | /
CCOc1cc(/C=N/N=C2/NC(=O)C(CC(=O)O)S2)ccc1OCc1ccc(Cl)cc1 (stereo not given) | ? | 11% | -17% | ? | -16% | -10% | 16µM* | 32µM*
Cc1cccc(C)c1NC(=O)CN(c1c(C)cccc1C)S(C)(=O)=O | / | / | 0% | -4% | / | / | / | /
Cc1ccc(S(=O)(=O)N(C(=O)c2ccco2)c2cc3sc(=O)oc3c3ccccc23)cc1 | ? | 11% | -1% | -7% | 20µM* | 22% | -29% | ?
COc1ncc2nc(-c3ccccc3)c(=O)n(CCC#N)c2n1 | -12% | / | / | / | 1% | / | / | /
CCOc1ccc(S(=O)(=O)N(C(=O)c2ccco2)c2cc3sc(=O)oc3c3ccccc23)cc1 | ? | 13% | -2% | ? | 32µM* | 23% | ? | ?
CCOc1ccccc1-n1c(=S)sc2c(=O)n(-c3ccc(C)cc3)c(=S)[nH]c21 | -11% | -3% | -2% | 6.7µM* | ? | -5% | 4.5µM* | 6.3µM*
Cc1ccc(NC(=O)CSc2nncn3c2cc2sccc23)cc1F | -2% | / | -11% | / | 12% | / | / | /
CN(c1ccc([N+](=O)[O-])cc1)c1cc2c(c3c1ccn3C)C1CCC2C1 (stereo not given) | / | / | 7% | -1% | / | / | / | /
Cn1c2ccccc2c2ccc3c(c21)C(=O)C=CC3=O | / | / | 35% | 12µM* | 25µM* | / | -28% | -21%
OC[C@@H]1CN(Cc2cccc(C(F)(F)F)c2)C[C@H](n2cnc3c(NCc4ccco4)ncnc32)O1 | / | / | -1% | -4% | / | / | / | /
Cc1nn(-c2cccc(Cl)c2)c2nc(-c3ccco3)cc(C(=O)O)c12 | -24% | 0% | ? | 6% | -12% | 8% | / | /
CC(=S)/C=C1\Sc2ccccc2N1C | -4% | -3% | 15% | 27µM* | ? | 17% | ? | 14µM*
c1c2c(cc3sc(N4CCCCC4)nc13)OCO2 | -9% | -9% | -3% | ? | 4% | -30% | / | /
CCOC(=O)c1ccccc1NC(=O)COC(=O)C1CCCC1 | -7% | 4% | -7% | -6% | -13% | / | / | /
